Test results from PubChem BioAssay AID639 (Emory University Molecular Libraries Screening Center, 2007).
Out of some 86,000 compounds screened, about 1,200 (1.4%) were called active. The sample holds actives, similar compounds and a random draw of the others, so the mix is not that of the screen. Cut-off read from the data, not from the text of the source: active = activity above about 200%; inactive = the rest.

Molecular target: Estrogen receptor (Homo sapiens) (UniProt P03372)
Assay: enhancers of ERα–SRC-1 coactivator binding, primary screen, biochemical, TR-FRET, ERα LBD, low estradiol (AID 639);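 note: binding measured in presence of low estradiol as agonist stimulus; 0% = peptide alone without receptor and 100% = receptor with peptide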
Settings: TR-FRET ERalpha-LBD/SRC-Cy5 coactivator binding, 2 h; at 25.6 µM; stronger effect = higher value; 100 = basal binding, no effect

Estrogen receptor (Homo sapiens), sequence (P03372 whole entry, looked up, the tested form may be a part): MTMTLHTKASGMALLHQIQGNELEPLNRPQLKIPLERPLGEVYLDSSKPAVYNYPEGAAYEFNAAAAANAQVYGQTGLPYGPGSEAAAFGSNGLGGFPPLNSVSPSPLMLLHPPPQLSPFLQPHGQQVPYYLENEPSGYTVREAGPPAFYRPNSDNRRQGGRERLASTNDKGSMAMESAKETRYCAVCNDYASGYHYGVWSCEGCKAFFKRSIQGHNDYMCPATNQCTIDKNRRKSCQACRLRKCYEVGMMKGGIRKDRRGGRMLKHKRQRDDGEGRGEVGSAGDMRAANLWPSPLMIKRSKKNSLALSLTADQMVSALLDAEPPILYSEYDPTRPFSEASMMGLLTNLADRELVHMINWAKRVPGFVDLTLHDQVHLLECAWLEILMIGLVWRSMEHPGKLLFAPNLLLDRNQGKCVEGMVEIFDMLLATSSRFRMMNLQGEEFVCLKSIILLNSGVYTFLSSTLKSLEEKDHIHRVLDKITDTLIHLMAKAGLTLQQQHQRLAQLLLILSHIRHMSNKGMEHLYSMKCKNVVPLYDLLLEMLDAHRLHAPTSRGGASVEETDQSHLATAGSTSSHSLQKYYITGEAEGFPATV

SMILES | coactivator binding (% of control)
CCCCCCC12CCC(C(=O)O)(CC1)CC2 | 104% (inactive)
COC(=O)c1nc2ccccc2s1 | 116% (inactive)
CCOc1cc(C2C(C(=O)OC)=CN(C3CCCC3)C=C2C(=O)OC)cc(Br)c1O | 210% [fluorescence artefact?] (active)
CCc1nnc(NC(=O)CSc2nc3ccccc3c(=O)n2CCCOC)s1 | 102% (inactive)
Cc1cccc(-n2nc3c(c2NC(=O)c2ccc(Br)o2)CSC3)c1C | 129% (inactive)
CCOc1ccc(S(=O)(=O)NCC2CCCO2)cc1 (configuration not stated) | 97.5% (inactive)
COC(=O)COc1ccc(S(=O)(=O)N2CCOCC2)cc1 | 108% (inactive)
C/C(=N\NS(=O)(=O)c1ccc(Br)cc1)c1cccs1 | 101% (inactive)
CCCOc1ccc(N2C(=O)CC(N(CCc3ccc(S(N)(=O)=O)cc3)C(C)=O)C2=O)cc1 (configuration not stated) | 126% (inactive)
Cc1cc(Cl)c(S(=O)(=O)N(C)C)cc1OCC(N)=O | 103% (inactive)
O=C(Nc1ccc(Br)cc1)c1cccc(NC(=O)C2C3CC4OC(=O)C2C4C3)c1 (configuration not stated) | 115% (inactive)
Cc1cccc(OCCCC(=O)Nc2ccc(S(=O)(=O)N3CCCC3)cc2)c1 | 94.6% (inactive)
COc1ccc(-c2nnc(SCC(=O)c3ccc4c(c3)OCCO4)o2)cc1 | 335% [fluorescence artefact?] (active)
O=C(NCc1ccccc1)C1CCCN(S(=O)(=O)c2cccs2)C1 (configuration not stated) | 91.1% (inactive)
CCOc1cc(-c2cc(-c3ccc(OC)cc3)nc(N)c2C#N)ccc1O | 146% (inactive)
Cc1ccc2cc(C#N)c(SCC(=O)NCC3CCCO3)nc2c1C (configuration not stated) | 240% [fluorescence artefact?] (active)
CC1CCC(NC(=O)c2ccc(N3CCCC3=O)cc2)CC1 (configuration not stated) | 143% (inactive)
CCn1c(SCC(=O)Nc2cccc(F)c2)nnc1-c1cc2cc(Br)ccc2o1 | 476% (active)
Cn1c(SCC(=O)N2CCCc3ccccc32)nc2ccccc2c1=O | 84.1% (inactive)
CC(C)C[C@@H](N)c1nnc(SCC(=O)c2ccc(Cl)cc2)o1 | 100% (inactive)
CCCc1nc(NCc2ccc3c(c2)OCO3)c2nnn(Cc3ccccc3Cl)c2n1 | 118% (inactive)
CCOC(=O)c1c(N=CN(C)C)c(C#N)c2n1CCCC2 | 111% (inactive)
Cc1cccc(C(=O)Nc2ccccc2N2CCN(c3ccc(F)cc3)CC2)c1 | 97.2% (inactive)
COC(=O)c1ccccc1NC(=O)Cc1ccccc1OC | 120% (inactive)
CC(=O)c1cccc(NC(=O)C2CCCN2S(=O)(=O)c2cccc3nsnc23)c1 (configuration not stated) | 87.3% (inactive)
CC1CCN(C(=O)c2cc3nc(C4CC4)cc(C(F)(F)F)n3n2)CC1 | 93.5% (inactive)

SMILES | coactivator binding (% of control)
Cc1cc(C)n(C(=O)CCNC(=O)c2ccccc2Cl)n1 | 100% (inactive)
Cc1cc(C)n(-c2nc(O)cc(=O)[nH]2)n1 | 103% (inactive)
CC(C)(C)n1nnnc1C(c1ccc(Cl)cc1)N1CCSCC1 (configuration not stated) | 105% (inactive)
O=C(NCCCN1CCCCCC1)C1CC(=O)N(C2CCCC2)C1 (configuration not stated) | 688% [fluorescence artefact?] (active)
CCOC(=O)c1c(C)oc2cc(Br)c(OCC(N)=O)cc12 | 156% (inactive)
CCc1nc(N2CCN(c3nc(C)cc(C)n3)CC2)c2oc3ccccc3c2n1 | 155% (inactive)
CCc1ccc(CNC(=O)C2CC(=O)N(CCc3ccc(C)cc3)C2)cc1 (configuration not stated) | 115% (inactive)
O=C(CO/N=C/c1ccccc1O)NNC(=O)c1ccccc1Cl | 102% (inactive)
Cc1cccc(C)c1NC(=O)CSc1nnc(-c2ccccc2)n1Cc1ccc2c(c1)OCO2 | 98.5% (inactive)
CN(C)c1ccc(CNC2C3CC4CC(C3)CC2C4)cc1 (configuration not stated) | 105% (inactive)
CC1Cc2ccccc2N1C(=O)CSc1nc2ccccc2o1 (configuration not stated) | 111% (inactive)
O=C(OC1CCCCC1=O)c1cccc(S(=O)(=O)NCc2ccccc2)c1 (configuration not stated) | 96.6% (inactive)
CCOC(=O)C1=C(c2ccccc2)O/C(=C(/C(=O)OC)C(F)(F)F)S1 | 360% [fluorescence artefact?] (active)
CCc1c(-c2ccccc2)nc(N)c(C#N)c1-c1cccs1 | 95.7% (inactive)
COc1ccc(NC(=O)CSc2nnc(-c3cccs3)n2Cc2ccco2)cc1OC | 95.3% (inactive)
CCN1C(=O)/C(=C\N2CCN(c3cccc(Cl)c3)CC2)SC1=S | 413% [fluorescence artefact?] (active)
Cc1ccc(S(=O)(=O)Oc2ccc(/C=N/NC(=O)c3c(Cl)cnn3C)cc2)cc1 | 106% (inactive)
CCOc1ccc(NC(=O)CN(C)CC(=O)Nc2cccc(Cl)c2C)cc1OCC | 105% (inactive)
CC(=O)c1ccc(S(=O)(=O)N2CCN(c3nc4c(C)c(C)ccc4cc3C#N)CC2)cc1 | 225% [fluorescence artefact?] (active)
O=C(NCCCN1CCCCCC1)c1ccc(N2CCCC2=O)cc1 | 588% [fluorescence artefact?] (active)
COc1cccc(NC(=O)Cc2ccc(C)cc2)c1 | 96.3% (inactive)
Cc1nc(N2CCOCC2)nc2c1CCCC2 | 111% (inactive)
Cc1ccc(OCC(=O)Nc2ccc(-c3nc4ncccc4o3)cc2)cc1 | 315% [fluorescence artefact?] (active)
O=C(Cn1nnc(-c2ccc(CN3CCOCC3)cc2)n1)NC1CCCCC1 | 123% (inactive)
CC(Oc1ccc(Cl)cc1)C(=O)Nc1ncccn1 (configuration not stated) | 220% (active)
CCCC1(C(=O)OCC)NC(c2ccc(N(C)C)cc2)C2C(=O)N(c3ccc4c(c3)OCCO4)C(=O)C21 (configuration not stated) | 117% (inactive)

SMILES | coactivator binding (% of control)
O=c1[nH][nH]c(C(F)(F)F)c1C=NCc1ccccc1Cl | 109% (inactive)
CCOc1ccc(N=C2NC(=O)S/C2=C\c2ccc(O)cc2)cc1 | 179% (inactive)
COc1ccc(S(=O)(=O)N2CCOCC2)cc1C(=O)Nc1nc2ccccc2s1 | 206% [fluorescence artefact?] (active)
OC(COc1ccc2ccccc2c1)Cn1cncn1 (configuration not stated) | 100% (inactive)
COC(=O)c1ccc(NC(=O)C23CC4CC(C2)CC(n2cnc(Cl)n2)(C4)C3)cc1 | 101% (inactive)
CCOc1ccc(NC(=O)C2CCCN(C(=O)Nc3ccccc3)C2)cc1 (configuration not stated) | 106% (inactive)
Cc1cc(NS(=O)(=O)c2ccccc2)no1 | 122% (inactive)
CCCCC(C(=O)OCC(=O)c1ccc(OC)cc1)N1C(=O)c2ccccc2C1=O (configuration not stated) | 97.8% (inactive)
CO/N=C(/CS(=O)(=O)c1ccc(Br)cc1)c1ccc(OC)cc1 | 94.8% (inactive)
O=S(=O)(NCCNS(=O)(=O)c1ccccc1)c1ccccc1 | 108% (inactive)
Cc1cccc(NC(=O)c2sc3nc4c(c(-c5ccco5)c3c2N)CCC4)c1 | 104% (inactive)
O=C(Nc1nc2ccc(S(=O)(=O)N3CCCC3)cc2s1)C1CCCO1 (configuration not stated) | 103% (inactive)
COc1cc(OC)c(NC(=O)c2ccc(Br)o2)cc1Cl | 112% (inactive)
Fc1ccc(-c2nnc3sc(-c4ccc5c(c4)OCO5)nn23)cc1 | 258% (active)
CCOC(=O)NC(C(F)(F)F)(C(F)(F)F)P(=O)(c1ccccc1)c1ccccc1 | 95.9% (inactive)
Fc1ccc(-c2ccc(-c3nn4c(-c5ccco5)nnc4s3)o2)cc1 | 84.9% (inactive)
COc1ccc(C(=O)Nc2nc(-c3ccc(S(=O)(=O)N4CCOCC4)cc3)cs2)cc1 | 492% [fluorescence artefact?] (active)
O=S(=O)(NCCc1ccccc1)c1ccccc1 | 245% [fluorescence artefact?] (active)
CCCCc1nc(NCCN)c(C#N)c2c1CSC(C)(C)C2 | 85.4% (inactive)
O=C(C(NS(=O)(=O)c1cccc2nsnc12)c1ccccc1)N1CCN(c2ccccc2)CC1 (configuration not stated) | 102% (inactive)
CC(C)OCCCNC(=O)C1CC(=O)N(C2CCCCCCC2)C1 (configuration not stated) | 80.7% (inactive)
O=C(O)CSc1nccn1-c1cccc(Cl)c1 | 100% (inactive)
CCC(C)(C(=O)NC1CCCCC1)N(C)C(=O)c1ccc2c(c1)OCO2 (configuration not stated) | 107% (inactive)
COCCn1c(=S)[nH]c2cc(C(=O)NCCc3ccc(OC)c(OC)c3)ccc2c1=O | 179% (inactive)
c1ccc(C(c2ccccc2)N2CCN(Cc3nnnn3C3CCCCC3)CC2)cc1 | 209% [fluorescence artefact?] (active)
